D1 antagonist: human D1 dopamine receptor antagonism | 360,000 compounds, 3.2% hits | HEK293 TREx D1 cells, calcium flux, dopamine EC80; stronger effect = lower value | P21728 | activity change, negative = inhibition, % at 10 µM; in the data active = activity change below about -30%
Target sequence (P21728 whole entry, looked up): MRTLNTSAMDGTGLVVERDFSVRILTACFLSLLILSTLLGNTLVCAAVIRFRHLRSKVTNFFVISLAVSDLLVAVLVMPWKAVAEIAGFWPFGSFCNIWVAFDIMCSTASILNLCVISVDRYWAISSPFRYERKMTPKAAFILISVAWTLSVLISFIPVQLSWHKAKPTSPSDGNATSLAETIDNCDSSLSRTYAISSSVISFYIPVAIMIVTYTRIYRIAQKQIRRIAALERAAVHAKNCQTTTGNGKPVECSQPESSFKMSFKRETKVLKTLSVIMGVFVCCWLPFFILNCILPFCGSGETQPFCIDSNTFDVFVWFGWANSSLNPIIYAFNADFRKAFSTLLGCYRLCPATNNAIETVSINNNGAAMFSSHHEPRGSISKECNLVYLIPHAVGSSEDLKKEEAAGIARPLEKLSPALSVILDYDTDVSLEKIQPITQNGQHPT
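Tetracycline-induced HEK293 Trex D1 cells, force-coupled to calcium, dye-loaded; compounds added and read 180 s, then EC80 dopamine added and calcium flux tracked kinetically another 180 s.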
D1 potentiator: potentiators of human D1 dopamine receptor; P21728; HEK293 TREx D1 cells, calcium flux, dopamine EC20 potentiation; potentiation, % at 10 µM; 360,000 compounds, 0.036% hits; in the data active = potentiation above about 30%
TRHR agonist: agonists of human TRH receptor; P34981; TRHR cells, calcium flux fluo-8, FDSS agonist mode; activation, % at 2 µM; 360,000 compounds, 0.18% hits
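TRHR-expressing cells, plated overnight in medium with 10% serum, were loaded with fluo-8 calcium dye at room temperature. After a 10 s baseline, library compound was pin-added and calcium release was recorded kinetically (ex 480/em 530) as agonist response.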
TRHR PAM: allosterically enhances the human TRH receptor | P34981 | TRHR cells, fluo-8 calcium fluorescence, EC20 TRH enhancement | enhancement, % at 2 µM | 360,000 compounds, 0.66% hits; in the data active = enhancement above about 30%
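TRHR-expressing cells loaded with fluo-8 calcium dye were read kinetically (ex 480/em 530) during compound addition, then stimulated with an EC20 of TRH (10 nM final). Enhancement of the Gq-mediated intracellular calcium response was scored.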
D1 ag: agonists of human D1 dopamine receptor | P21728 | HEK293 T-REx D1 cells, calcium flux, agonist mode | activation, % at 2 µM | 360,000 compounds, 1% hits | AID 504660
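Inducible HEK293 T-REx D1 cells, force-coupled to calcium signalling, were plated at 4000 cells/well with tetracycline and held overnight at 30 C. After no-wash calcium dye loading, compound-evoked calcium rise over 180 s flagged agonists.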
LDHA inh: LDHA (human) enzyme inhibition. purified LDHA, NADH/diaphorase-resazurin fluorescence; stronger effect = lower value. P00338. activity change, % (values are at about 110 or 230 µM). 480,000 compounds, 0.15% hits; in the data active = activity change below about -30%
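Resorufin fluorescence (ex540/em590), read at 0 and 20 min after diaphorase/resazurin addition, reports the NADH left after a 5 min room-temperature reaction of 2 nM human LDH5 with 0.06 mM NADH and 0.2 mM pyruvate.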
Each line names hits and unclear results; the compound was inactive in the other large screens; ! = not active in a repeat. The list is not random: actives were taken first. Their share in the collection is about 3.6%. Rule as the data show it, unless noted: active = activation above about 30%; inactive = the rest.

CCn1cc(CNC(=O)c2ccc(OC3CCN(Cc4ccccn4)CC3)cc2)cn1	none
Cc1ccc(S(=O)(=O)N(CC(=O)N/N=C/c2cccc(C)c2)c2cccc3cccnc23)cc1	D1 antagonist -30
O=C(CNC(=O)c1ccc(Br)o1)NNC(=O)c1ccc(Br)cc1	none
COc1ccc(CN(C(=O)c2nsc(Cl)c2Cl)C(C(=O)NC2CCCC2)c2ccc(C)cc2)cc1 (stereo not given)	TRHR PAM 37
c1ccc(CN2CCOCC2)nc1	none (no result: D1 antagonist, D1 potentiator, TRHR agonist, TRHR PAM, D1 ag)
COc1ccc(C(CNC(=O)c2cccc(S(=O)(=O)Nc3ccccc3OC)c2)N2CCCC2)cc1 (stereo not given)	none
COc1ccc(N2CCN(CC(O)COc3ccc(F)cc3)CC2)cc1 (stereo not given)	D1 antagonist -66
O=C(c1cc([N+](=O)[O-])ccc1N1CCOCC1)N1CCOCC1	D1 antagonist -42
C=CCn1c(=O)c2ccc(C(=O)NCc3ccccc3)cc2n(Cc2ccc(C)cc2)c1=O	D1 antagonist -30
CCOc1ccc(-c2cc(C(=O)NCCOC)c3ccccc3n2)cc1	none (no result: D1 antagonist, D1 potentiator, TRHR agonist, TRHR PAM, D1 ag)
CC1CC(C)CN(CCOc2cccc(Cl)c2Cl)C1 (stereo not given)	D1 antagonist -35
Nc1ncnc(Nc2cccc(F)c2)n1	none
Cc1ccc2nc(SCC(=O)Nc3nonc3N)[nH]c2c1	none
Cc1c(C(=O)NC(c2ccc(F)cc2)c2nccn2C)oc2ccc(F)cc12 (stereo not given)	none (no result: D1 antagonist, D1 potentiator, TRHR agonist, TRHR PAM, D1 ag)
COc1cc(/C=C/c2ccc3cccc(OC)c3n2)c(O)c([N+](=O)[O-])c1	none
COc1ccc(-c2nc(S(=O)(=O)c3ccc4c(c3)OCCO4)c(N3CCOCC3)o2)cc1	none (no result: D1 antagonist, D1 potentiator, TRHR agonist, TRHR PAM, D1 ag)
COc1cc(C(C)=O)ccc1OCC(O)CN1CCN(c2ccc(C)cc2C)CC1 (stereo not given)	D1 antagonist -39
COc1ccc2oc(=O)cc(-c3cc4cccc(OC)c4o3)c2c1	LDHA inh -33!
CN1C(=O)c2cccc3c(S(=O)(=O)N4CCCC4C(=O)O)ccc1c23 (stereo not given)	D1 antagonist -38
COc1cccc(CNC(=O)c2ccc(CS(=O)(=O)Cc3ccc(C)cc3)o2)c1	D1 antagonist -43
CC(C)(C)c1ccc(/C=C/C(=O)NCCC2=CCCCC2)cc1	none (no result: D1 antagonist, D1 potentiator, TRHR agonist, TRHR PAM, D1 ag)
CCc1ccc(Nc2nnc(SCC(=O)N(C)C3CCS(=O)(=O)C3)s2)cc1 (stereo not given)	D1 antagonist -70.3
N#CC1=C(N)Oc2n[nH]c(-c3ccccn3)c2C1c1c(F)cccc1Cl (stereo not given)	D1 antagonist -31
Cc1ccc(C)c(C(NC(=O)c2ccccc2F)c2cccnc2)c1 (stereo not given)	none (no result: D1 antagonist, D1 potentiator, TRHR agonist, TRHR PAM, D1 ag)
O=C(CSCn1nnc2c(=O)[nH]c(Cc3ccc(F)cc3)nc21)Nc1ccc(F)c(Cl)c1	none (no result: D1 antagonist, D1 potentiator, TRHR agonist, TRHR PAM, D1 ag)
[Cl][In]([Cl])[Cl]	LDHA inh -80 (no result: D1 antagonist, D1 potentiator, TRHR agonist, TRHR PAM, D1 ag)
Cc1ccc(C[C@H](C(=O)O)N2C(=O)c3ccc(C(=O)O)cc3C2=O)cc1	none (no result: LDHA inh)
CC(=O)N1c2ccccc2C(=O)C1N1CCN(c2ccccc2)CC1 (stereo not given)	none
CCn1cc2nc(SCC(=O)N3CCCC3)n(Cc3ccc(OC)cc3)c(=O)c2n1	none (no result: D1 antagonist, D1 potentiator, TRHR agonist, TRHR PAM, D1 ag)
Cc1ccc(C(C)C)c(OCC(O)CN2CCc3ccccc3C2)c1 (stereo not given)	none
COc1ccccc1NC(=O)C(=O)NCc1ccncc1	none
COc1cccc2c1C(=O)c1ccc3ccccc3c1C2=O	D1 antagonist -35
O=C(NCCCN1CCOCC1)c1cc(-c2ccc(Cl)c(Cl)c2)on1	D1 antagonist -33
CCOc1cc2ccccc2cc1C(=O)O	none (no result: D1 antagonist, D1 potentiator, TRHR agonist, TRHR PAM, D1 ag)
CCOc1ccc(C2CCCN2S(=O)(=O)CCN(C)S(=O)(=O)c2ccc(F)cc2)cc1 (stereo not given)	none (no result: D1 antagonist, D1 potentiator, TRHR agonist, TRHR PAM, D1 ag)
CC(C)CNC(=S)N1CCN(c2nc(-c3ccc(Cl)cc3)cs2)CC1	D1 antagonist -30
Cc1ccc(-n2c(CCc3ccccc3)n[nH]c2=S)cc1C	TRHR PAM 31
COc1ccc(CC(=O)NNC(=O)COCC(=O)Nc2ccc(C#N)cc2)cc1	none (no result: D1 antagonist, D1 potentiator, TRHR agonist, TRHR PAM, D1 ag)
COc1ccc(-c2nc(Cn3nnc(C(=O)Nc4ccccc4F)c3N)c(C)o2)cc1OC	none (no result: D1 antagonist, D1 potentiator, TRHR agonist, TRHR PAM, D1 ag)
COc1ccc(CC(=O)N/N=C(\C)c2cccnc2)cc1	none
COc1ccc(CCNC(=O)c2ccc(OC)c(OC)c2)cc1OC	none
C[C@H](NC(=O)[C@H](C)NC(=O)C1CC(=O)N(c2ccc(F)cc2)C1)C(=O)O (stereo not given in full)	none (no result: D1 antagonist, D1 potentiator, TRHR agonist, TRHR PAM, D1 ag)
Nc1c(C(=O)C2CC2)sc2nc(-c3cccs3)cc(C(F)(F)F)c12	TRHR agonist 53, D1 ag 173
Fc1ccc(N2CCN(Cc3ccccn3)CC2)cc1	LDHA inh -31
COc1cccc(N2CCN(Cc3nc4ccccc4c(=O)[nH]3)CC2)c1	D1 antagonist -62
O=C(NC1CCCC1)c1ccc(CS(=O)(=O)c2ccc(Br)cc2)o1	D1 antagonist -30.2
COC(=O)c1scc(-c2ccc(C)cc2)c1S(=O)(=O)Nc1ccc(OC(F)(F)F)cc1	D1 antagonist -31
O=C(COc1ccc(Br)cc1)Nc1ccc(C(=O)Nc2ccccc2C(=O)O)cc1	LDHA inh -32
CCc1cc2c(COC(=O)c3cccc(S(C)(=O)=O)c3)cc(=O)oc2cc1O	none
CCN(CC(=O)Nc1ccc(NC(C)=O)cc1)C(=O)CCN1C(=O)C2CC=CCC2C1=O (stereo not given)	D1 antagonist -44
Cc1c(CC=C(Cl)Cl)c(Cl)nc2c(C)cccc12	none (no result: D1 antagonist, D1 potentiator, TRHR agonist, TRHR PAM, D1 ag)
CC(=O)c1ccc(NC(=O)c2cn3c4c(ccc(Cl)c4c2=O)OC(C)C3)cc1 (stereo not given)	none
Cn1nc(-c2ccccc2)c(C#N)c1Sc1cccc(Cl)c1	D1 ag 88
COC(=O)c1ccccc1NC(=O)CSc1nc(-c2ccccc2)cc(C(F)(F)F)n1	D1 antagonist -42
N#CC1=C(N)OC2=C(C(=O)CC(c3ccccc3)C2)C1c1cccc(Cl)c1 (stereo not given)	none (no result: D1 antagonist, D1 potentiator, TRHR agonist, TRHR PAM, D1 ag)
Oc1[nH]c2ccc(Br)cc2c1N=NC(=S)NCC1CCCO1 (stereo not given)	none
Cc1cc(OCC(=O)Nc2nnc(C3CC3)s2)ccc1C(C)C	TRHR PAM 36
Oc1ccc(-c2nc(-c3ccc(Br)s3)cs2)cc1	none (no result: D1 antagonist, D1 potentiator, TRHR agonist, TRHR PAM, D1 ag)
Cc1nn(-c2ccccc2)c2sc(C(=O)N3CCCCC3)cc12	none
O=C(Nc1nnc(C2=COCCO2)o1)c1ccc(Br)cc1	D1 antagonist -34.0 (no result: LDHA inh)
CCOc1ccc2nc(SCC(=O)c3ccccc3)sc2c1	D1 antagonist -43
C=C(C)Cn1c(Br)nc2c1c(=O)n(C)c(=O)n2C	none (no result: D1 antagonist, D1 potentiator, TRHR agonist, TRHR PAM, D1 ag)
CCOc1ccccc1CNCc1ccco1	none (no result: D1 antagonist, D1 potentiator, TRHR agonist, TRHR PAM, D1 ag)
Nc1nonc1C(=O)NC(c1ccccc1)c1ccccc1	D1 antagonist -36
O=C(Oc1ccc2c(=O)c(Cl)coc2c1)c1cccnc1	none

Compound activity from PubChem.
